Laboratory results as given in PubChem BioAssay AID1159580 (chemical genetic matrix, 2015).
Out of some 5,500 compounds screened, about 2,000 (36%) were called active. About 18% were inconclusive and are not listed. No stated cut-off is given here; in the data, active means normalized growth mostly below about 0.91 (no sharp cut-off); inconclusive means no clear call, values can overlap the other calls; inactive means mostly above about 0.92. Some of the results follow.

Test: chemical genetic growth profiling, strain panel (AID 1159580);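 further: tested at 20 µM; growth read once vehicle control cultures reached saturation at 30 °C; 1 = growth at the plate median or of vehicle wells; lower values mean less growth of the strain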
Settings: S. cerevisiae deletion strains, growth OD

Measured: normalized growth

CC1=C(/C=C/C(C)=C/C=C/C(C)=C/C=C/C=C(C)/C=C/C=C(C)/C=C/C2=C(C)C(=O)CCC2(C)C)C(C)(C)CCC1=O
inactive: locus YAL021C, strain ccr4, active compounds read low 1.02 | locus YAL026C, strain drs2, active compounds read low 0.964 | locus YAL030W, strain snc1, active compounds read low 0.981 | locus YBL061C, strain skt5, active compounds read low 0.981 | locus YBR009C, strain hhf1, active compounds read low 0.941 | locus YBR023C, strain chs3, active compounds read low 0.987 | locus YBR171W, strain sec66, active compounds read low 0.975 | locus YBR231C, strain swc5, active compounds read low 0.982 | locus YBR279W, strain paf1, active compounds read low 0.989 | locus YCL011C, strain gbp2, active compounds read low 0.96 | locus YCL016C, strain dcc1, active compounds read low 1 | locus YCL061C, strain MRC1, active compounds read low 1.01 | locus YCL069W, strain vba3, active compounds read low 0.975 | locus YCR088W, strain abp1, active compounds read low 0.994 | locus YDL005C, strain med2, active compounds read low 0.981 | locus YDL040C, strain nat1, active compounds read low 0.978 | locus YDR001C, strain nth1, active compounds read low 0.986 | locus YDR069C, strain doa4, active compounds read low 0.996 | locus YDR137W, strain rgp1, active compounds read low 1.03 | locus YDR159W, strain sac3, active compounds read low 0.961 | locus YDR195W, strain ref2 0.944 | locus YDR297W, strain sur2, active compounds read low 0.995 | locus YDR334W, strain swr1, active compounds read low 0.982 | locus YDR335W, strain msn5, active compounds read low 0.992 | locus YDR392W, strain spt3, active compounds read low 0.92 | locus YEL003W, strain gim4, active compounds read low 0.979 | locus YEL037C, strain rad23, active compounds read low 0.971 | locus YEL061C, strain CIN8 (second series), active compounds read low 0.979 | locus YER015W, strain faa2, active compounds read low 0.984 | locus YER016W, strain bim1, active compounds read low 1.01 | locus YER111C, strain swi4, active compounds read low 0.963 | locus YER155C, strain BEM2 (second series), active compounds read low 0.973 | locus YFR010W, strain ubp6, active compounds read low 0.971 | locus YGL167C, strain pmr1, active compounds read low 0.978 | locus YGL173C, strain kem1, active compounds read low 0.99 | locus YGL227W, strain vid30, active compounds read low 0.971 | locus YGL240W, strain doc1, active compounds read low 1.01 | locus YGL253W, strain hxk2, active compounds read low 0.963 | locus YHR013C, strain ard1, active compounds read low 0.958 | locus YHR027C, strain rpn1, active compounds read low 0.997 | locus YHR142W, strain chs7, active compounds read low 1.01 | locus YJL092W, strain hpr5, active compounds read low 0.999 | locus YJL095W, strain BCK1 (second series), active compounds read low 1 | locus YJL115W, strain asf1, active compounds read low 0.98 | locus YJL129C, strain trk1, active compounds read low 0.989 | locus YJL154C, strain vps35, active compounds read low 0.975 | locus YJL164C, strain tpk1, active compounds read low 1.02 | locus YJL166W, strain qcr8, active compounds read low 1 | locus YJL187C, strain SWE1, active compounds read low 0.985 | locus YKL160W, strain elf1, active compounds read low 1.07 | locus YKR026C, strain gcn3, active compounds read low 0.977 | locus YKR091W, strain srl3, active compounds read low 0.985 | locus YLL001W, strain dnm1, active compounds read low 0.997 | locus YLL026W, active compounds read low 0.987 | locus YLL041C, strain sdh2, active compounds read low 0.998 | locus YLR027C, strain aat2, active compounds read low 1.01 | locus YLR221C, strain rsa3, active compounds read low 1.01 | locus YLR258W, strain gsy2, active compounds read low 0.982 | locus YLR262C, strain YPT6 (second series), active compounds read low 1.05 | locus YLR320W, strain mms22, active compounds read low 0.99 | locus YLR342W, strain FKS1, active compounds read low 0.983 | locus YLR357W, strain rsc2, active compounds read low 0.966 | locus YLR370C, strain arc18, active compounds read low 0.986 | locus YLR384C, strain iki3, active compounds read low 0.998 | locus YML120C, strain ndi1, active compounds read low 0.996 | locus YMR058W, strain fet3, active compounds read low 0.965 | locus YMR125W, strain sto1, active compounds read low 0.92 | locus YMR129W, active compounds read low 0.975 | locus YMR205C, strain PFK2, active compounds read low 0.937 | locus YMR231W, strain pep5, active compounds read low 0.987 | locus YNL071W, strain lat1, active compounds read low 0.99 | locus YNL209W, strain ssb2, active compounds read low 0.991 | locus YNL248C, strain rpa49, active compounds read low 1.03 | locus YNL322C, strain KRE1 (second series), active compounds read low 0.989 | locus YNR049C, strain mso1, active compounds read low 0.965 | locus YOR001W, strain rrp6, active compounds read low 1.03 | locus YOR070C, strain gyp1, active compounds read low 1.02 | locus YOR080W, strain dia2, active compounds read low 0.993 | locus YOR083W, strain WHI5, active compounds read low 1.05 | locus YOR106W, strain vam3, active compounds read low 0.986 | locus YOR265W, strain rbl2, active compounds read low 1.01 | locus YOR270C, strain vph1, active compounds read low 0.871 | locus YOR290C, strain snf2, active compounds read low 0.934 | locus YPL051W, strain arl3, active compounds read low 1.02 | locus YPL078C, strain atp4, active compounds read low 0.997 | locus YPL106C, strain sse1, active compounds read low 1.01 | locus YPL240C, strain hsp82, active compounds read low 1
